# Records with an inconclusive call do not appear. Calls of active or inactive are those of the source. Unless noted, calls come from the whole dose curve.
# Test: VSVG counterscreen qHTS to identify inhibitors of SARS-CoV-2 cell entry (AID 1645847); note: nearly all actives have a fitted effect of over 65% in size
# Conditions: VSV-G pseudotyped particle entry, luciferase; series mostly up to 57.2 µM
# In short: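 Expi293F/hACE2 cells, overnight plating; cpd 1 h, 37C/5% CO2; + VSV-G PP (MLV pseudotyping), 48 h; supernatant removed, Bright-Glo luciferase read. Norm: VSV-G PP and bald PP wells.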
# Potency is the fitted concentration of half-maximal effect.
row,SMILES,Potency
1,CCc1cc(C(N)=O)ccc1-n1nc(C(C)C)c2c(-n3cnc(-c4cnn(C)c4)c3)ccnc21,3.04 µM (active)
2,C=CC(=O)N1CC[C@@H](Oc2nc(Nc3ccc(N4CCC(N5CCN(C)CC5)CC4)cc3)c(C(N)=O)nc2CC)C1,5.27 µM (active)
3,Cc1nnc(C[C@@H]2C=C(c3ccc(Cl)cc3)c3ccccc3-n3c(C)nnc32)o1,9.61 µM (active)
4,CNC(=O)c1cccc(-c2ccc3c(N4CCOC[C@@H]4C)nc(N4CCOC[C@@H]4C)nc3n2)c1,2.71 µM (active)
5,CN[C@H]1CN(c2ccc3c(=O)c(C(=O)O)cn(-c4nccs4)c3n2)C[C@@H]1OC,0.622 µM (active)

# Test: Primary qHTS for inhibitors of nuclear receptor binding SET domain protein 2 (NSD2) in an isogenic RCH-ACV NSD2 p.E1099K mutant (9B) (AID 1645876; active = well fitted inhibition curve with a large enough effect; note: nearly all actives have a fitted effect of over 70% in size)
# Conditions: RCH-ACV (leukaemia line) NSD2 E1099K (9B) viability, CellTiter-Glo, 72 h; series mostly up to 44.9 µM
row,SMILES,Potency
1,COC(=O)[C@]12CCC(C)(C)C[C@@H]1[C@@H]1C(=O)C=C3[C@]4(C)C=C(C#N)C(=O)C(C)(C)[C@@H]4CC[C@@]3(C)[C@]1(C)CC2,0.461 µM (active)
2,c1cc2c(cc1C1OC[C@@H]3C(c4ccc5c(c4)OCO5)OC[C@H]13)OCO2 (stereo partly drawn),inactive
3,COC[C@@H]1OC(=O)c2coc3c2[C@]1(C)C1=C(C3=O)[C@H]2CC[C@H](O)[C@@]2(C)C[C@@H]1OC(C)=O,0.82 µM (active)

# Reference: PubChem BioAssay (NCATS)
